The list is not random: actives were taken first. Their share in the collection is about 10%.
Six1-Eya2 blk – Six1/Eya2 interaction inhibition. Q15475+O00167. AlphaScreen GST-Six1/His-Eya2 binding, biochemical; stronger effect = lower value. activity change, % (no concentration beside the values). 360,000 tested, 0.56% active. AID 651725; in the data active means activity change below about -65%; inconclusive means mostly about -30% to -63%; further: on the % scale 0 is the no-effect control and ±100 the full control effect
Target sequence (O00167 whole entry, looked up): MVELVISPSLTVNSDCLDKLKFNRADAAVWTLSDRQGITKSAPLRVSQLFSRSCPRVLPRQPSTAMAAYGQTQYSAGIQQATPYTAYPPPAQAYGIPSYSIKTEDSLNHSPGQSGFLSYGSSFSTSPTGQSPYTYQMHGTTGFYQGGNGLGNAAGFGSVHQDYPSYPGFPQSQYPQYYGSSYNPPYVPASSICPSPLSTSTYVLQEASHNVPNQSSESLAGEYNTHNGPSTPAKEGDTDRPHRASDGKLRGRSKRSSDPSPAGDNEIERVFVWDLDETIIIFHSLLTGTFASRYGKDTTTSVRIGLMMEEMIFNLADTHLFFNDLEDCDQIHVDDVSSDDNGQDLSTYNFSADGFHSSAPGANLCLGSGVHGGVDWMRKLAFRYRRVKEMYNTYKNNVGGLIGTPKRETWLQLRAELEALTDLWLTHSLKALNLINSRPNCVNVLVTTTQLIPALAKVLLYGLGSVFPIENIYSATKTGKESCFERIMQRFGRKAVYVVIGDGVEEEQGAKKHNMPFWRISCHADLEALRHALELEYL
Target sequence (Q15475 whole entry, looked up): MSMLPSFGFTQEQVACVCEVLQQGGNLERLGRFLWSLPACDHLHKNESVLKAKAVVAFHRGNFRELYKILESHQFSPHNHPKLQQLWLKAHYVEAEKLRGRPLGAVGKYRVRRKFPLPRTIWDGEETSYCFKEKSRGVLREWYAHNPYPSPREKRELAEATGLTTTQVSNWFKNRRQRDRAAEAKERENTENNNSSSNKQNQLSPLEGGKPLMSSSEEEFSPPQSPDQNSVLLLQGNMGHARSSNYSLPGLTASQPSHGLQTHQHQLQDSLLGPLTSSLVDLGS
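Six1/Eya2 binding was read as AlphaScreen signal after compounds were pinned into GST-Six1 plus His-tagged Eya2 (5X stock 250/500 nM) in pH 8.0 Tris/NaCl/TCEP buffer, beads added, then incubated 1 h, 37 C, dark.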
CtBP-E1A inh – CtBP/E1A binding inhibition | AlphaScreen GST-E1A/His-CtBP binding, 1536-well; stronger effect = lower value | activity change, % (no concentration beside the values) | 340,000 tested, 0.49% active; in the data active means activity change below about -65%; inconclusive means mostly about -30% to -63%; further: on the % scale 0 is the no-effect control and ±100 the full control effect
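AlphaScreen with 125 nM GST-E1A and 125 nM His-CtBP (5X stocks) in Tris pH 8.0, 300 mM NaCl, BSA, Tween 20, TCEP. Compounds preincubated 2 h at 37 deg C, then glutathione donor/nickel acceptor beads added for 1 h at 37 deg C in dark.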
BAZ2B block – inhibitors of human BAZ2B bromodomain; Q9UIF8; AlphaScreen BAZ2B-H3K14Ac peptide displacement; Potency, µM (highest dose often 114 µM), without a hit: top-dose activity change, negative = inhibition, actives largely listed as inhibitors; 360,000 tested, 4.4% active; further: potency means the concentration at half of the fitted maximal effect; on the % scale 0 is the no-effect control and ±100 the full control effect; nearly all actives have a fitted effect of over 60% in size
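Multi-concentration screen (max 110 uM) measuring displacement of acetylated histone H3 peptide from BAZ2B by AlphaScreen, using 50 nM protein, 50 nM peptide and 10 ug/mL streptavidin donor plus Ni-chelate acceptor beads.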
G9a inh – blocks human histone lysine methyltransferase G9a | G9a H3K9 monomethylation, AlphaScreen, 2 h | Potency, µM (top dose mostly 102 µM), for the others: at the highest dose activity, negative = inhibition, actives largely listed as inhibitors | 350,000 tested, 8.8% active | AID 504332; further: potency means the concentration at half of the fitted maximal effect; on the % scale 0 is the no-effect control and ±100 the full control effect; nearly all actives have a fitted effect of over 75% in size
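Signal arises when biotinylated H3K9 peptide, once monomethylated, bridges streptavidin donor and antibody-captured acceptor beads. Enzyme at 20 nM was preincubated 15 min with test compounds; peptide 500 nM and SAM 20 uM then reacted for 2 h.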
HP1b chromo inh – inhibitors of HP1-beta chromodomain binding to methylated histone tails | P83916 | AlphaScreen HP1-beta / biotin-H3K9me3 peptide binding | Potency, µM (titrated, usually from 114 µM), for the others: top-dose activity change, negative = inhibition, usual class: inhibitors | 390,000 tested, 0.56% active; further: potency means the concentration at half of the fitted maximal effect; nearly all actives have a fitted effect of over 70% in size
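AlphaScreen: HP1-beta (50 nM) preformed 30 min with biotin-H3(1-18)K9me3 peptide (50 nM) in PBS pH 7.4, 0.01% Tween-20. Compound added for 30 min at RT, then streptavidin donor/nickel chelate acceptor beads (10 ug/mL) for 30 min.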
JMJD2A Tudor – JMJD2A Tudor domain (human) inhibition | 390,000 tested, 4.4% active | Potency, µM (highest dose often 114 µM), for inactives: top-dose activity change, negative = inhibition, usual class: inhibitors | O75164 | AlphaScreen JMJD2A-Tudor / H3K4me3 peptide binding | AID 504339; further: potency means the concentration at half of the fitted maximal effect; on the % scale 0 is the no-effect control and ±100 the full control effect; nearly all actives have a fitted effect of over 50% in size
* hit, by the source's call; ? = inconclusive; · = no result given; [ ] = another dose, or the depositor's remark. Unless noted, the call rests on the fitted dose curve; in most records, active means well fitted inhibition curve with a large enough effect; inconclusive means small, poorly fitted or top-dose-only effect; inactive means no such curve, though single readings can be large or run the other way.

SMILES	Six1-Eya2 blk	CtBP-E1A inh	BAZ2B block	G9a inh	HP1b chromo inh	JMJD2A Tudor
O=C(Nc1ccc(S(=O)(=O)NCC2CCCO2)cc1)c1ccc(Cl)cc1[N+](=O)[O-] (stereo not given)	-2.4	-5.3	-36.6%	14.2%[12.7 µM]	21.0%	-15.3%
Cc1ccc(CC(=O)Nc2nc3c(s2)CCCC3)cc1	-2.7	-4.9	-33.2%	50.1µM*	9.7%	-26.5%
COc1ccccc1CNC(=O)COc1ccccc1OC	1.2	3.8	1.3%	-0.7%[59 µM]	25.3%	5.4%
N#CC(C#N)=C1NC2(CCCCC2)Cc2ccccc21	-1.3	·	-15.5%	13.7%	15.7%	-15.9%
Cc1cc(-c2nnc3n2N=C(c2ccc(F)cc2)CS3)n[nH]1	?	?	-4.7%	-4.4%	36.3%	10.3%
CC(c1ccc(F)cc1)n1c(Cn2ncc3ccccc3c2=O)n[nH]c1=S (stereo not given)	4.2	10.5	0.9%	48.0%	10.4%	12.6µM*
CCOC(=O)c1c(C)[nH]c(C(=O)CN(C)CC(=O)Nc2ccccc2C(F)(F)F)c1C	-6.7	-2.1	?	-13.5%[2.33 µM]	25.5%	-33.0%
COc1ccc(C(=O)OCC(=O)NC(Cc2ccccc2)C(C)=O)cc1S(=O)(=O)N1CCCC1 (stereo not given)	5.7	-3.7	10.1%	56.2µM*	8.0%	-19.2%
CCOC(=O)c1c(NC(=O)c2c(C(=O)O)cccc2[N+](=O)[O-])sc2c1CCCC2	-4.9	-0.1	-23.7%	8.91µM*	?	?
CCc1ccccc1NC(=O)c1ccc2c(O)c(S(=O)(=O)c3ccccc3)c(=O)[nH]c2c1	·	·	?	15.8µM*	6.3%	79.4µM*
COc1ccc(NC(=O)c2ccc3c(c2)CCN3S(=O)(=O)c2ccc(C)cc2)cc1Cl	·	·	-5.4%	-24.4%[59 µM]	4.1%	-10.4%
O=C(O)c1ccccc1SC1CC(=O)N(c2cccc3ccccc23)C1=O (stereo not given)	-1.4	-10.7	?	·	?	22.4µM*
O=C(c1ccc(Cl)c(Cl)c1)N1CCC(=O)N(C(COCc2cccc(C(F)(F)F)c2)Cc2ccccc2)CC1 (stereo not given)	1.6	-6.1	-26.9%	50.1µM*	27.9%	-14.3%
Cc1ccc(NC(=O)C2CCN(S(=O)(=O)c3ccc4c(c3)CCCN4C(=O)C3CCC3)CC2)cc1	·	·	-0.6%	13.0%[59 µM]	14.9%[57 µM]	-14.8%
N#Cc1c(NC(=O)C2CC(c3ccccc3O)=NO2)sc2c1CCC2 (stereo not given)	3.6	-4.7	-6.0%	8.91µM*	-18.9%	-17.9%
Cc1cc(C)cc(OCCCCn2cncn2)c1	8.8	-2.3	?	10µM*	?	28.2µM*
Cc1ccccc1NC(=O)N1CCc2c(sc3c2CCCC3)C1c1ccccc1 (stereo not given)	·	·	?	4.6%[59 µM]	15.0%	-19.5%
Nc1ccc(S(=O)(=O)NNC(=O)C(=O)NNc2ccccc2)cc1	-5.8	5.9	-39.0%	1.78µM*	22.8%	-4.1%
Cc1ccc(CCNC(=O)c2ccc(CSCc3ccc(C)cc3)o2)cc1	·	·	39.6%	20.3%[59 µM]	45.2%	-35.2%
O=C(COc1cccc2cccnc12)N/N=C/c1ccccc1O	-17.6	-24.9	-34.5%	·	97.0%	-33.4%
O=c1c(-c2ccc(Cl)cc2)nc2cnc(N3CCNCC3)nc2n1CCc1ccccc1	·	·	·	-3.2%[0.501 µM]	·	·
CC(C)Cc1ccc(CC(=O)O)cc1	·	·	·	11.2µM*	·	·
Cc1nn(C)c(C)c1C1Nc2ccccc2C(=O)N1O (stereo not given)	3.8	9.4	-19.1%	12.6µM*	49.8%	-13.0%[57.1 µM]
O=C(Nc1ccc2c(c1)OCO2)c1cc(-c2ccncc2)nc2ccccc12	?	-13.6	?	50.1µM*	?	?
CCc1ccccc1NC(=O)c1cc2nc(-c3ccc(Br)cc3)cc(C(F)(F)F)n2n1	·	·	3.5%	-25.4%[59 µM]	27.5%	0.7%
SMILES	Six1-Eya2 blk	CtBP-E1A inh	BAZ2B block	G9a inh	HP1b chromo inh	JMJD2A Tudor
COc1ccccc1NC(=S)N/N=C1\CC(C)(C)Oc2ccc(O)cc21	-20.7	-17.9	-42.2%	?	7.2%	-26.1%
Cc1ccc2oc(-c3ccc(C)c(NC(=O)C(C)(C)Oc4ccc(Cl)cc4)c3)nc2c1	·	·	-8.4%	-1.4%[59 µM]	17.9%	-12.7%
O=C(CSc1nnnn1-c1ccccc1)NC(=O)NCc1ccco1	-5.7	-7.4	?	-9.0%[12.7 µM]	-10.0%	?
O=C(NCc1ccco1)C1CC(c2ccccc2O)=NO1 (stereo not given)	-1.7	-1.6	79.4µM*	·	1.8%	?
Cc1sc2ncnc(Sc3ccccc3C(=O)O)c2c1C	8.7	-17.8	-8.7%	-15.1%[59 µM]	8.9%	-5.4%
CCOc1ccc(-n2c(SCc3ccc([N+](=O)[O-])cc3)nnc2-c2ccc(OC)cc2)cc1	-21.5	-6.4	?	8.91µM*	?	?
CC(/C=C/c1ccc(C)o1)=C\C(=O)O	0.6	4.2	-2.9%	8.91µM*	-16.3%	-31.4%
CCOC(=O)c1c(C)[nH]c(N=Nc2cccc(C)c2)c1C	?	?	25.1µM*	?	?	25.1µM*
COc1ccc(C(=O)NCC(=O)OCc2cc(=O)n3nc(C4CCCCC4)sc3n2)cc1	·	·	-4.7%	1.9%[59 µM]	31.7%	-1.7%
COc1ccccc1N/N=C/c1ccc2c(c1)OCO2	-7.6	·	?	7.08µM*	-23.0%	?
NC(=O)CC(NC(=O)c1ccc(Br)cc1)c1ccc(N2CCCCCC2)c([N+](=O)[O-])c1 (stereo not given)	-20.2	·	?	44.7µM*	-23.5%	?
Clc1cccc(CSc2nnc(-c3cccnc3)n2Cc2ccco2)c1	-4.8	-10.3	6.1%	?	9.2%	-18.7%
CCOC(=O)CCc1c(C)nc2c(-c3ccccc3)c(C)[nH]n2c1=O	·	·	-17.4%	?	25.0%	-4.9%
COc1cc(F)cc(F)c1[S+](=O)([O-])N1CCN([S+](=O)([O-])c2ccc3c(c2)OCCO3)CC1	·	·	·	·	·	-2.1%
C/C=C/C=C\C(=O)Nc1cccc(C2=NOC3(C2)C[C@H](C(N)=O)N(C(=O)/C=C/C)C3)c1 (stereo not given in full)	-22.6	-4.4	-4.1%	?	?	79.4µM*
CN1C(=O)C(c2cn(C)c3ccccc23)(c2cn(C)c3ccccc23)c2cc(Br)ccc21	-21.2	-19.2	·	·	·	·
CCN(CC)c1ccc(NC(=O)CSc2nnc(C)c(=O)[nH]2)cc1	·	·	-30.5%	?	-14.7%	?
CCOc1ccccc1NC(=O)c1ccc2c(O)c(S(=O)(=O)c3ccccc3)c(=O)[nH]c2c1	-0.6	-1.8	·	·	·	·
COc1cccc(Cn2c(CNC(=O)C(C)C)nc3cccnc32)c1	·	·	-0.3%	13.0%[59 µM]	25.0%[57 µM]	-3.9%
COc1ccccc1/C=N\Nc1ccccc1[N+](=O)[O-]	-19.0	0.0	3.16µM*	7.94µM*	12.6µM*	8.91µM*
